Rows were chosen to be rich in hits. Some 5.7% of all compounds tested hit in one or more screens of this group.
S2 tox: reduces viability in counter-screen for ATXN expression inhibitors; Potency, µM (titrated, usually from 56.7 µM), actives largely listed as cytotoxic; S2 cells (HEK-293 line with an ATXN2-luciferase reporter) viability, CellTiter-Fluor protease fluorescence, 24 h; actives 0.49% (n = 400,000); note: potency is the fitted concentration of half-maximal effect; nearly all actives have a fitted effect of over 40% in size
ATXN2 expr inh: reduces ATXN2 reporter expression in HEK-293 cells | HEK-293 ATXN2-luciferase reporter, luminescence, 24 h | Potency, µM (doses to about 57 µM), without a hit: at the top dose activity change, negative = inhibition, actives largely listed as inhibitors | actives 0.72% (n = 360,000) | AID 1745845; note: potency is the fitted concentration of half-maximal effect; % is set by controls: 0 for no effect and ±100 for the full control effect; nearly all actives have a fitted effect of over 55% in size
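ATXN2-luciferase reporter cells (luciferase flanked by upstream and downstream ATXN2 gene portions) were treated 24 h at 37 °C with compounds at up to 57 uM. SteadyGlo luminescence gave expression; GF-AFC fluorescence gave viability.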
HepG2 viability: kills HepG2 cells in TGF-b inhibitor counter-screen | Potency, µM (series often up to 46.1 µM), inactives show top-dose activity change, negative = cytotoxicity, hits mostly cytotoxic | actives 0.76% (n = 410,000) | HepG2 CAGA-GFP viability, ATP luminescence, 18 h; note: potency is the fitted concentration of half-maximal effect
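HepG2 CAGA-GFP cells (1000/well, DMEM with 1% FBS) received compound, then TGF-beta at 500 pg/mL final, and were incubated 18 hours at 37 degrees C. Viability was read by CellTiter-Glo luminescence. Media-only wells were set as complete cell-killing and DMSO as no toxicity.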
TGFb SMAD3 inh: TGF-b pathway inhibition. HepG2 CAGA-GFP TGF-b/SMAD3 reporter, GFP fluorescence, 18 h; TGF-beta stimulated, 500 pg/mL final. Potency, µM (titrated, usually from 46.1 µM), for inactives: top-dose activity, negative = inhibition, most hits filed as inhibitors. actives 1.2% (n = 410,000). AID 588855; note: potency is the fitted concentration of half-maximal effect; % is set by controls: 0 for no effect and ±100 for the full control effect; nearly all actives have a fitted effect of over 65% in size
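Cell-based qHTS in HEPG2 carrying a CAGA-GFP Smad reporter; compounds added before 500 pg/mL final TGF-beta, 18 h incubation at 37 degrees C, GFP fluorescence quantified per cell by imaging cytometry.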
IL-1B inflam inh: inflammasome signaling inhibition, IL-1 beta readout | THP-1 LPS/ATP IL-1B secretion, AlphaLISA, 16 h; hits give low values | activity change, % at 57.5 µM | actives 4.7% (n = 360,000); in the data active = activity change below about -50%; inconclusive = mostly about -30% to -49%; note: % is set by controls: 0 for no effect and ±100 for the full control effect
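THP-1 cells pretreated 1 hr with compounds (up to 57.5 uM final), then stimulated with LPS (250 ng/mL final) plus ATP (1.25 mM final); secreted IL-1B measured by AlphaLISA after 16 hr, decreased signal indicating inhibition.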
The depositor's hits bear a star; i = inactive; ? = inconclusive; . = no result given; ! = not active in a repeat; [ ] = another dose, or the depositor's remark. Unless noted, calls come from the whole dose curve; as a rule, active = well fitted curve in the direction sought with a large enough effect; inconclusive = small, poorly fitted or top-dose-only effect, or another doubt; inactive = no such curve, though single readings can be large; an effect the other way counts as inactive or inconclusive.

SMILES | S2 tox | ATXN2 expr inh | HepG2 viability | TGFb SMAD3 inh | IL-1B inflam inh
COC(=O)c1cnc(Nc2nc(C(N)Cc3ccc(OC)cc3)cs2)nc1C(F)(F)F (stereo not drawn) | ? | -23.1% | -86.4% | ? | .
COc1ccccc1CCNC(=O)C(=O)NCC(c1ccco1)S(=O)(=O)c1ccccc1 (stereo not drawn) | . | . | -28.4% | 0.0% | .
CCCCNC(=O)C(CC)n1c(SCc2cccc(F)c2)nc2ccncc21 (stereo not drawn) | . | . | 0.5% | -2.1% | .
Cc1cnc(C(=O)Nc2cccc3cccnc23)cn1 | ? | ? | -89.2% | 2.82µM* | 197.7
COc1ccc(N2CCN(C3(c4ccccc4)C(=O)c4ccccc4C3=O)CC2)cc1 | i | -5.4% | -79.1% | ? | .
CC(NC(=O)c1cnn2c1NC(=C1CC1)C=C2C(F)F)c1ccncc1 (stereo not drawn) | . | . | -2.7% | -2.9% | .
CCOC(=O)c1cccc(NC(=O)N2CC(CC)Sc3ccccc32)c1 (stereo not drawn) | . | . | -1.8% | 0.0% | .
Cc1cc(C)nc(SCc2ccc(C(=O)NNC(=O)Nc3cccc(Cl)c3)cc2)n1 | ? | ? | -71.6% | ? | -100.2*
CC(C)CSC1=NSC2=NC(=O)/C(=C\c3cccs3)C(=N)N12 | i | 22.5% | -37.4% | ? | -72.5*
Clc1cccc(-c2nc(NCCCN3CCOCC3)c3ccccc3n2)c1 | . | . | -43.1% | ? | ?
COc1ccccc1CNC(=O)C1CCN(S(=O)(=O)c2c(C)noc2/C=C/c2c(C)cc(C)cc2C)CC1 | . | . | -2.0% | -6.3% | .
COc1ccc(/C=C/C(=O)c2ccccc2O)cc1 | i | 55.8% | -17.0% | -11.6% | 0.0
COc1cc2c(cc1NC(=O)c1ccccc1-c1ccccc1C(=O)O)-c1ccccc1C2 | i | . | -15.3% | -4.1% | -19.7
COc1ccccc1C1CCN(C(=O)c2ccc(C(C)(C)C)cc2)CC1 | i | 16.7% | -58.1% | 12.6µM* | -92.0*
CCn1c(O)c(/C=C2\C=NN=C2c2ccccc2)sc1=S | ? | -2.6% | -28.6% | -17.3% | ?
Cc1ccc2c(c1)c1nc3ccccc3nc1n2CCN1CCOCC1 | i | -16.1% | -4.4% | 10.2% | -58.3*
Cc1cc(C)c(OCCCNC2CCCC2)c(Br)c1 | i | -38.5% | -31.1% | 0.9% | -54.7*
C[C@@]12C(=O)Nc3cc(F)ccc3C(=O)N1[C@H]1c3ccccc3OC[C@@H]1[C@@H]2c1ccccc1 | i | -14.7% | -20.7% | -0.6% | -74.7*
CCOC(=O)Cn1c(=N)n(CCOc2ccc3ccccc3c2)c2ccccc21 | ? | -23.2% | -100.3% | 11.2µM* | -4.9
CN(Cc1ccc(OC(F)F)cc1)C(=O)c1cccc(S(=O)(=O)N2CCN(c3ccccc3)CC2)c1 | ? | -30.9% | -13.7% | -32.2% | -62.4*
O=C(Nc1cccc(-c2cscn2)c1)C1CCN(Cc2ccc(CO)o2)CC1 | i | . | -12.6% | -8.2% | 0.1
CCc1ccc(CNC(=O)c2ccc(NC(=O)N3CC(C)Sc4ccccc43)cc2)cc1 (stereo not drawn) | i | 6.7% | 1.3% | ? | .
CC(C)C[C@H]1CNC(=S)N1CC1CCN(CCCC2CCCCC2)CC1 | i | -13.1% | -56.1% | ? | -54.3*
O=C(/C=C/c1ccc([N+](=O)[O-])cc1)Nc1ncc([N+](=O)[O-])s1 | ? | . | -26.5% | 12.6µM* | -77.6*
CC(=O)Nc1ccc(C(=O)CSc2nnc3cc(C)c4ccccc4n23)cc1 | ? | 9.8% | 5.7% | -6.1% | .
CCN1CCN(Cc2ccc(NC(=O)c3cc(NC(=O)c4cnnc5ccccc45)cc(OC)c3)cc2C(F)(F)F)CC1 | ? | ? | 17.8µM*! | ? | 2.9
COc1cc(-c2cnc3c(NC=O)cc(-c4cccc(C(F)(F)F)c4)cn23)cc(OC)c1OC | ? | 28.2µM* | -47.2% | ? | 23.5
CCN(CC)CCN(Cc1cc2cc3c(cc2[nH]c1=O)OCCO3)C(=S)NCC(C)C | i | -14.0% | -25.3% | 21.0% | -61.9*
COCCn1c(C)cc(C(=O)CSc2cc(C)c3ccccc3n2)c1C | i | 20.3% | -28.6% | -1.8% | -69.1*
O=C1c2ccccc2C(=O)N1CC1CO1 (stereo not drawn) | i | 11.3% | 0.8% | 0.0% | -7.7

Source: PubChem
